Measured values reported in ChEMBL document CHEMBL3988442, “University of Dundee, Small-Polar-MMV Screening Library” (2021).
For some assays here: Entries with a potency or affinity are not part of this list.

Legend:
[1] = target: Protein translocase subunit SecA (Escherichia coli (strain K12)) (UniProt P10408); assay: Assay to Identify E. coli SecA ATPase Inhibitors; assay type: functional; parameters: scale not given: direction of the effect not stated beside the values; conditions: 30 µM
[2] = target: T1, Ubiquitin-activating enzyme e1, putative (Leishmania donovani (strain BPK282A1)) (UniProt E9BSI1); assay: Leishmania donovani Ubiquitin Activating Enzyme (LdE1); assay type: functional; parameters: scale not given: direction of the effect not stated beside the values; conditions: 30 µM
T1 sequence (whole entry): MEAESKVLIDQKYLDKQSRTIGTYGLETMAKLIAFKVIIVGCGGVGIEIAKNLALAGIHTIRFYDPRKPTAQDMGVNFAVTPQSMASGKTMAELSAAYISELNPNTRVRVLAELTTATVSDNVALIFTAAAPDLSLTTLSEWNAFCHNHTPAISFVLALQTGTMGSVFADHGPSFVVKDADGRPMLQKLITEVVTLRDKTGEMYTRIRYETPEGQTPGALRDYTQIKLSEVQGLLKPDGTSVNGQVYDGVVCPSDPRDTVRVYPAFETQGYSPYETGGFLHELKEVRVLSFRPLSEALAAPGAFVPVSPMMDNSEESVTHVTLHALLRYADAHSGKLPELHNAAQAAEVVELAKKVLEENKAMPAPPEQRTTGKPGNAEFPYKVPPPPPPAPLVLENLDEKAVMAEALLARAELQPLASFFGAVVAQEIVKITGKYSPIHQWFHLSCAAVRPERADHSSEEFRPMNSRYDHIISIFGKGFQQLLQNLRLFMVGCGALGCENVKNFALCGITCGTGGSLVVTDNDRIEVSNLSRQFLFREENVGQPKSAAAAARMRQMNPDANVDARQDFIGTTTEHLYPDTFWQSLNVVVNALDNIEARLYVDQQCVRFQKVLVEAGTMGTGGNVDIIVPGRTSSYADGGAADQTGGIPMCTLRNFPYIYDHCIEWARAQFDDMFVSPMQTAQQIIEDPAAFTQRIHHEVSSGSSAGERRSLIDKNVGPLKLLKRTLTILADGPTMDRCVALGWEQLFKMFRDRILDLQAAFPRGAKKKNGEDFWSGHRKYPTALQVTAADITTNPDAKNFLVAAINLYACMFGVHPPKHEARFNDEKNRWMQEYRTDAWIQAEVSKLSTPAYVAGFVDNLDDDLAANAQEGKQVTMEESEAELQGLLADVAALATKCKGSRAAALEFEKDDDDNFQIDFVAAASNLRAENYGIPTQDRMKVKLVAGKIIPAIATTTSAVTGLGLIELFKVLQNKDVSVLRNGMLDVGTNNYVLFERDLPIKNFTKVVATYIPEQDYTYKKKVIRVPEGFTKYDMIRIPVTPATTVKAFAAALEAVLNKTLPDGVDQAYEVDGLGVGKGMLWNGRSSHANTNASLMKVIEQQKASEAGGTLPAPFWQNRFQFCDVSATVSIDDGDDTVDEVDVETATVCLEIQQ

[3] = target: T2, Aspartate--tRNA(Asp/Asn) ligase (Mycobacterium tuberculosis (strain ATCC 25618 / H37Rv)) (UniProt P9WFW3); assay: Assay for Asp RNA synthetase-1 from Mycobacterium tuberculosis; assay type: functional; parameters: scale not given: direction of the effect not stated beside the values; conditions: 30 µM; also: in the data most compounds retested in dose-response had high values
T2 sequence (whole entry): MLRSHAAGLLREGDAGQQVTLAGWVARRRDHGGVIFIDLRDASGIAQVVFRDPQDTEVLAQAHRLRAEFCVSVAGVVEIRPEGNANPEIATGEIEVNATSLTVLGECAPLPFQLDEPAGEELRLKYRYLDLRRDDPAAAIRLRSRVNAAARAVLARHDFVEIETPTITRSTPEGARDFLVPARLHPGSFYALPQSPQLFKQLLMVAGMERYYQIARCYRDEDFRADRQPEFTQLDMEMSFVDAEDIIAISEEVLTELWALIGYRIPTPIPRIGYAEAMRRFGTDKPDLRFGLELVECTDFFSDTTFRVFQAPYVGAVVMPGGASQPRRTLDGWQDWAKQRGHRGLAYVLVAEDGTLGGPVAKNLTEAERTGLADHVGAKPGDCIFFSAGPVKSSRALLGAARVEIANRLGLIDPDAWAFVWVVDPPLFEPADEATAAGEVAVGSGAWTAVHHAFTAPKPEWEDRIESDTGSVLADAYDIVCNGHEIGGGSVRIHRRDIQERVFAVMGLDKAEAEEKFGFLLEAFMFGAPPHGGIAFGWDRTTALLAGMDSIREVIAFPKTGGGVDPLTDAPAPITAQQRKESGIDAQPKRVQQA

[4] = target: AMP-activated protein kinase, AMPK (Homo sapiens) (UniProt P54646+O43741+P54619+Q9UGJ0+Q9Y478+Q13131+Q9UGI9); assay: AMP-dependent Kinase enzyme assay. An in vitro enzyme assay that detects ADP turnover that is directly proportional to AMPK activity. This uses naive AMPK that is activated during the assay with MK-8722; assay type: functional; parameters: scale not given: direction of the effect not stated beside the values; conditions: 30 µM
[5] = target: Sialic acid-binding Ig-like lectin 9 (Homo sapiens) (UniProt Q9Y336); assay: Hs-Siglec9 ALPHAscreen SOP 20170721; parameters: scale not given: direction of the effect not stated beside the values; conditions: 10 µM
Trypanosoma cruzi = assay: Trypanosoma cruzi phosphomannomutase and mannose-1-phosphate guanylyltransferase assay; assay type: functional; parameters: scale not given: direction of the effect not stated beside the values; conditions: 10 µM
[6] = target: T3, Arginase-2, mitochondrial (Homo sapiens) (UniProt P78540); assay: in vitro enzyme assay to detect the production of urea directly proportional to the activity of Arginase II; assay type: functional; parameters: scale not given: in the data most compounds retested in dose-response had high values; conditions: 33.3 µM
T3 sequence (whole entry): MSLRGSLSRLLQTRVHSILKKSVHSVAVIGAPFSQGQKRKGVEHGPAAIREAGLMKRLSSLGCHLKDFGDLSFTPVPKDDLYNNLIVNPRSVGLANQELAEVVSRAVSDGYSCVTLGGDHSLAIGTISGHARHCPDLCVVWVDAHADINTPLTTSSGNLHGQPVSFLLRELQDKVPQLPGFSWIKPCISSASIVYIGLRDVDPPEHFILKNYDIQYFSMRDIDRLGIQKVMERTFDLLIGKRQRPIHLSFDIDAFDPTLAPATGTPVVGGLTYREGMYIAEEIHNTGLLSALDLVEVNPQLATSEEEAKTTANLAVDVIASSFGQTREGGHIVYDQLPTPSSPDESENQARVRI

[7] = target: T4, Proteasome subunit beta (Trypanosoma cruzi) (UniProt O96673); assay: Trypanosoma cruzi proteasome chymotrypsin-like activity (TcProtChymo) assay.; assay type: functional; parameters: scale not given: in the data most compounds retested in dose-response had high values; conditions: 9.37 µM
T4 sequence (whole entry): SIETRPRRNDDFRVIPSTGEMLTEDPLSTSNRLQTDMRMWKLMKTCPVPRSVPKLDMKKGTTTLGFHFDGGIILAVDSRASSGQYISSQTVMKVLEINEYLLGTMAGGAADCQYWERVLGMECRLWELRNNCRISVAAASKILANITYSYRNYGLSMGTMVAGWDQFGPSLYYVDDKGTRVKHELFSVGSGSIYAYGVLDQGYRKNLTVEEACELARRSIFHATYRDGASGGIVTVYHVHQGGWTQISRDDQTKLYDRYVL

Homo sapiens = species on record: Homo sapiens; assay: To identify inhibition of the IFN signalling (Jak-Stat) pathway via expression of an eGFP reporter gene under the control of an IFN-stimulated response element (ISRE) containing MxA promoter.; assay type: functional; parameters: scale not given: direction of the effect not stated beside the values; conditions: 30 µM
[8] = target: Shiga toxin 2 (Escherichia coli O157:H7) (UniProt P09385+P09386); assay: E. coli 0.157:H7 Shiga Toxin SOP - stx2 screening assay; assay type: functional; parameters: scale not given: direction of the effect not stated beside the values; conditions: 30 µM
[9] = target: T5, Tyrosyl-tRNA synthetase, putative (Trypanosoma cruzi (strain CL Brener)) (UniProt Q4DSP6); assay: Trypanosoma cruzi tyrosyl tRNA synthetase (TcYRS) _High Tyrosine SOP; assay type: functional; parameters: scale not given: in the data most compounds retested in dose-response had high values; conditions: 30 µM
T5 sequence (whole entry): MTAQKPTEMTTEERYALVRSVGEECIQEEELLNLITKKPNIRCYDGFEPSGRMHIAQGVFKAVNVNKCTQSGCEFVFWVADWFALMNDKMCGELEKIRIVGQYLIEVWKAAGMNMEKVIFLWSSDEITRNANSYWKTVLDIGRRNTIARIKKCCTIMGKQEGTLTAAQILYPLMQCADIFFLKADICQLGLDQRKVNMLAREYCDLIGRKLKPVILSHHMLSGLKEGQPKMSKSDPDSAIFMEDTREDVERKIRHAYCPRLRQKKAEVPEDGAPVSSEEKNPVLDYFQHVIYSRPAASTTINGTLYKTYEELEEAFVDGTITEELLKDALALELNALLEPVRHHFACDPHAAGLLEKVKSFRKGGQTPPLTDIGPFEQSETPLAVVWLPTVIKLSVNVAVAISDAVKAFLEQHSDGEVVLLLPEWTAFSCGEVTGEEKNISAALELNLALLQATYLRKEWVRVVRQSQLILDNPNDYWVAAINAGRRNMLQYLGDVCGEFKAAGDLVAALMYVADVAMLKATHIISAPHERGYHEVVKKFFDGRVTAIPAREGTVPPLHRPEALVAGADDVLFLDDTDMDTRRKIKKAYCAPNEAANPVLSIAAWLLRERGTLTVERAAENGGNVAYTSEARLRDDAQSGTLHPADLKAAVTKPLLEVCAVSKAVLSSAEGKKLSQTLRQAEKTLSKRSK

[10] = target: T5, Tyrosyl-tRNA synthetase, putative (Trypanosoma cruzi (strain CL Brener)); assay: Trypanosoma cruzi tyrosyl tRNA synthetase (TcYRS) SOP; assay type: functional; parameters: scale not given: direction of the effect not stated beside the values; conditions: 30 µM
[11] = target: Chromo domain-containing protein 1 (Saccharomyces cerevisiae (strain ATCC 204508 / S288c) (Baker's yeast)) (UniProt P32657); assay: ScCHD-1 Enzyme Inhibition Assay; assay type: functional; parameters: scale not given: in the data most compounds retested in dose-response had high values; conditions: 30 µM
[12] = target: T6, Methionyl-tRNA synthetase, putative (Leishmania donovani (strain BPK282A1)) (UniProt E9BF75); assay: Leishmania donovani Methionine tRNA synthetase (LdMetRS):v7. Dose response assay; assay type: functional; parameters: conc 80 nM, time 150 minutes
T6 sequence (whole entry): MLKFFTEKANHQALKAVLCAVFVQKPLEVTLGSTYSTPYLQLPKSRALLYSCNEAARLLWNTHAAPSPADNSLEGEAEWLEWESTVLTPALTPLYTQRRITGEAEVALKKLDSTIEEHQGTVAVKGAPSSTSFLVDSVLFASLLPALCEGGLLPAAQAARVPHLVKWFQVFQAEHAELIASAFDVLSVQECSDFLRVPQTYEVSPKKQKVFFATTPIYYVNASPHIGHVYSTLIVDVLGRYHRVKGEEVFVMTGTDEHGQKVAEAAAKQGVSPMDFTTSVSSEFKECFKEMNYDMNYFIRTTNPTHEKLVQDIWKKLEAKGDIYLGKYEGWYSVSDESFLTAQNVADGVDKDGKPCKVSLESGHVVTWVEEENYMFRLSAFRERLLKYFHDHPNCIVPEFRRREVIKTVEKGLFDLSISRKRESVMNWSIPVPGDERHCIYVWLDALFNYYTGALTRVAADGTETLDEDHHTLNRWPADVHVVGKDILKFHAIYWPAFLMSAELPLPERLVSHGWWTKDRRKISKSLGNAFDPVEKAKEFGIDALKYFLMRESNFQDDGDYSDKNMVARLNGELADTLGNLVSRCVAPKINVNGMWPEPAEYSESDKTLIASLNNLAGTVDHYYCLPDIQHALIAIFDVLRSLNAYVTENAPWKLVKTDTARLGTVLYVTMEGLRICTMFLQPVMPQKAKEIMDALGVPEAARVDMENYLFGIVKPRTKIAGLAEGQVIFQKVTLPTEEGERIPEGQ

Sequence of Protein translocase subunit SecA (Escherichia coli (strain K12)) (P10408 whole entry): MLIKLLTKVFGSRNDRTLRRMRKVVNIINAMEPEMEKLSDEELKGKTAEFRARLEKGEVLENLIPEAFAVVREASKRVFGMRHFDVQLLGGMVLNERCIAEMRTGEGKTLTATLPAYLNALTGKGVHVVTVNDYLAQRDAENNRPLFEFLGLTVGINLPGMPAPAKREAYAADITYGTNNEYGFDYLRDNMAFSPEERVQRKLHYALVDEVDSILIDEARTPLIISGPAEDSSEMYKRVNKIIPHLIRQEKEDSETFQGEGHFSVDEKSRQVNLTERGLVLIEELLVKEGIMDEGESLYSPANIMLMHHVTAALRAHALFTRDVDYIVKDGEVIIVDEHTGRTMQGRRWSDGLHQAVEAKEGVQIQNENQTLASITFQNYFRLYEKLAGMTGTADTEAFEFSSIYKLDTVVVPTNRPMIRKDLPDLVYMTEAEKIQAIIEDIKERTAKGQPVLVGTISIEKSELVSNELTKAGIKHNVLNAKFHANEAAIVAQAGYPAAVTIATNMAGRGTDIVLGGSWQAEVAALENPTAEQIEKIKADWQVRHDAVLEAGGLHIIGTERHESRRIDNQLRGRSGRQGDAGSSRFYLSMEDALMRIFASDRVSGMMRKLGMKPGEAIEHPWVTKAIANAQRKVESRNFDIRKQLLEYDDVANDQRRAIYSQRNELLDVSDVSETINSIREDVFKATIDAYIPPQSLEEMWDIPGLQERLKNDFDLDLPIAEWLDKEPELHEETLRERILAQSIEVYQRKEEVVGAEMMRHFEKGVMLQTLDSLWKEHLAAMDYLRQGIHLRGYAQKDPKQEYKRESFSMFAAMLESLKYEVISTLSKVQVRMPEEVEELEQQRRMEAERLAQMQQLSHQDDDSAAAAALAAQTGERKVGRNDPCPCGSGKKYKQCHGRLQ
Sequence of Sialic acid-binding Ig-like lectin 9 (Homo sapiens) (Q9Y336 whole entry): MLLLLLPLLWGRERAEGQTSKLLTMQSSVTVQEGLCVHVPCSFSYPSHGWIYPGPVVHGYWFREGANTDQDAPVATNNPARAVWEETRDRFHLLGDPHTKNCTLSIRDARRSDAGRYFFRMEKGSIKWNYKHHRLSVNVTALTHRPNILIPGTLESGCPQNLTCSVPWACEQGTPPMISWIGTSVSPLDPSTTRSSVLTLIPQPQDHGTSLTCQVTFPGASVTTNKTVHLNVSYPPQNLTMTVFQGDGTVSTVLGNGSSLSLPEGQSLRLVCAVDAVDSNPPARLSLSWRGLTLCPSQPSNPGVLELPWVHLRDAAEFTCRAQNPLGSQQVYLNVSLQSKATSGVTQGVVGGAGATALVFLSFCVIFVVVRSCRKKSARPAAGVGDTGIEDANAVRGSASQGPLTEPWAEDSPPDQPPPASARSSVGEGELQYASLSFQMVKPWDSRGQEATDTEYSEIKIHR
Sequence of Chromo domain-containing protein 1 (Saccharomyces cerevisiae (strain ATCC 204508 / S288c) (Baker's yeast)) (P32657 whole entry, the tested form may be a part): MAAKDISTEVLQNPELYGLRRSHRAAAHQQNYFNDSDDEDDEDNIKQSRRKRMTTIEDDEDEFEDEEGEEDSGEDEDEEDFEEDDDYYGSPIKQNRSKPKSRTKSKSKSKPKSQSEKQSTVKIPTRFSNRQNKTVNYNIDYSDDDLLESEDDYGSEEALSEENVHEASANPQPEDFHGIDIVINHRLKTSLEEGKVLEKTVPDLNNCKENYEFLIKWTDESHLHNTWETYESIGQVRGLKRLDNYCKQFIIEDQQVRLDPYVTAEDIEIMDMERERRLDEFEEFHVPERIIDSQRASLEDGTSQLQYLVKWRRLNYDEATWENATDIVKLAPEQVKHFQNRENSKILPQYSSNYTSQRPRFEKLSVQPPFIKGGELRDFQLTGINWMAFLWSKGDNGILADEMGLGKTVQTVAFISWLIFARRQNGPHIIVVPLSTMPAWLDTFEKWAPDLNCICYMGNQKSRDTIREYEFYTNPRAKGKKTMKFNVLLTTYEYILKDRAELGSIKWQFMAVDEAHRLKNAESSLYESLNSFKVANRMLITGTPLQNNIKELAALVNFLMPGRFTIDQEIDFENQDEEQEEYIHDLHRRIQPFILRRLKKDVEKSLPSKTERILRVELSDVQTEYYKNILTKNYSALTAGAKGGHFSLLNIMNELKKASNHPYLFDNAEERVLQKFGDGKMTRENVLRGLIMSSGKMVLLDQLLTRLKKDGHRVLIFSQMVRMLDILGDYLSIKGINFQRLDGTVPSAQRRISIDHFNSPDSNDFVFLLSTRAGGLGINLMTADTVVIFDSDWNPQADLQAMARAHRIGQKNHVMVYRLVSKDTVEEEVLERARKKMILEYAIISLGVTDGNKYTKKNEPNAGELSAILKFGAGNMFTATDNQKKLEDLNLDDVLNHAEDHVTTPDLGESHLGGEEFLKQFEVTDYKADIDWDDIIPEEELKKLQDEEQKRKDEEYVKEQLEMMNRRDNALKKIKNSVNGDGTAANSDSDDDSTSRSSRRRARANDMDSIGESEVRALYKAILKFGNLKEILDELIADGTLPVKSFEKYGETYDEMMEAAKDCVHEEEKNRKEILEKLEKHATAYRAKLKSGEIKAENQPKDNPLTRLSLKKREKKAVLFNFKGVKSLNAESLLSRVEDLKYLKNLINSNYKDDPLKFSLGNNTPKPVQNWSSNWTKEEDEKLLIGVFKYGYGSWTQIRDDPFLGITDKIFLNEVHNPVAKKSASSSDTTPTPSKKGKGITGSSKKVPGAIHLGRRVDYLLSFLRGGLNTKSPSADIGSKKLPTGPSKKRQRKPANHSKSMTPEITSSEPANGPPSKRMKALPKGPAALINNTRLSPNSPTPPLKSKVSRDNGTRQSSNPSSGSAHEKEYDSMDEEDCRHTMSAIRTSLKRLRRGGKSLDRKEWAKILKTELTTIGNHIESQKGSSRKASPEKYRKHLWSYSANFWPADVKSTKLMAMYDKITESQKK

O=C1CSC(c2cccs2)c2cnn(C3CCCC3)c2N1 (configuration not stated)
Percent Effect [1]: -5.94% | Percent Effect [2]: -12% | Percent Effect [3]: 7.29% | Percent Effect [4]: 3.55% | Percent Effect [5]: 10.9% | Percent Effect (Trypanosoma cruzi): 3.73% | Percent Effect [6]: -35.7% | Percent Effect [7]: 8.5% | Percent Effect (Homo sapiens): 24% | Percent Effect [8]: 28.5% | Percent Effect [9]: 4.23% | Percent Effect [10]: 20.5% | Percent Effect [11]: 66.9%

Cc1nc(N2CCN(C(=O)C(C)C)CC2)c2c3c(sc2n1)CC(C)CC3 (configuration not stated)
PXC50 ([12]; MAX_EFFECT 28.46347607): < 4 | PXC50 ([12]; MAX_EFFECT 29.26208651): < 4

COc1ccc(Cl)cc1Cl
PXC50 ([12]; MAX_EFFECT 11.87904968): < 3 | PXC50 ([12]; MAX_EFFECT 16.92015209): < 3

Cc1cc(Cl)cc(Cl)c1O
PXC50 ([12]; MAX_EFFECT 7.127429806): < 3 | PXC50 ([12]; MAX_EFFECT 14.63878327): < 3

CN(C)C(=O)COC[C@H]1CC[C@@H]2[C@@H](CCN2Cc2ccccn2)O1
Percent Effect [1]: 1.44% | Percent Effect [2]: 2.7% | Percent Effect [3]: -8.07% | Percent Effect [4]: -3.81% | Percent Effect [5]: 1.03% | Percent Effect (Trypanosoma cruzi): 4.1% | Percent Effect [6]: 2.5% | Percent Effect [7]: 8.88% | Percent Effect (Homo sapiens): -3.32% | Percent Effect [8]: -6.42% | Percent Effect [9]: -14.8% | Percent Effect [10]: 3.66% | Percent Effect [11]: -2.81%
